Inconclusive results are not listed. Where a call stands in place of a potency, no number is given. Activity calls are given as the source filed them. Unless noted, calls come from the whole dose curve; as a rule, active = well fitted curve in the direction sought with a large enough effect in the repeat runs; inconclusive = weak or mixed curves; inactive = no such curve, though single readings can be large; an effect the other way counts as inactive or inconclusive.
Experiments:
[1] = qHTS assay for small molecules that induce genotoxicity in human embryonic kidney cells expressing luciferase-tagged ATAD5 (AID 651632); note: nearly all actives have a fitted effect of over 15% in size
Method in brief: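 A rise in luciferase signal from ATAD5-tagged HEK293T cells marks genetic stress. Cells were exposed to compounds for 16 hr at 37C, 5% CO2, then luciferase was quantified after a 30 min room-temperature incubation with Amplite.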

[2] = qHTS assay for small molecules that induce genotoxicity in human embryonic kidney cells expressing luciferase-tagged ATAD5 - cell viability (AID 651634; calls by dose curve; note: nearly all actives have a fitted effect of over 25% in size)
Method in brief: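 Cytotoxicity counter-readout: after 15.5 hr compound treatment at 37C, live-cell protease activity in ATAD5-luciferase HEK293T cells measured by CellTiter-Fluor fluorescence, 30 min development at 37C.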

[3] = qHTS assay for small molecule disruptors of the mitochondrial membrane potential - cell viability (AID 720634; calls by dose curve;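 note: human HepG2 liver cancer cells; nearly all actives have a fitted effect of over 20% in size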)
Method in brief: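 Cytotoxicity was quantified from ATP content by CellTiter-Glo luminescence in the same wells as the MMP dye read-out. HepG2 (2,000 cells/well) were plated overnight and exposed to compounds for 1 hr at 37 C.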

[4] = qHTS assay to test for compound auto fluorescence at 590 nm (red) in HepG2 cells (AID 720674)
Method in brief: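 1 hr compound incubation on HepG2 cells, 37 C, 5% CO2; plate read ex 540 nm / em 590 nm; intensities reported as Rose Bengal sodium equivalents.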

[5] = qHTS assay to test for compound auto fluorescence at 535 nm (green) in HepG2 cells (AID 720675)
[6] = qHTS assay to test for compound auto fluorescence at 460 nm (blue) in HEK293 cells (AID 720678)
Method in brief: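 Measured: blue fluorescence (Ex 405/Em 460 nm) of compound-treated HEK293 cells, incubated overnight at 37C with 5% CO2 and scaled to triamterene equivalents.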

[7] = qHTS assay to test for compound auto fluorescence at 590 nm (red) in HEK293 cells (AID 720679)
Method in brief: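 Using HEK293 cells at 2,000 per well, the screen added 23 nL of each compound after cell attachment and incubated overnight (37C, 5% CO2). The plate reader then captured red-label fluorescence, Ex/Em 540/590nm.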

[8] = qHTS assay to test for compound auto fluorescence at 535 nm (green) in HEK293 cells (AID 720680)
[9] = qHTS assay to test for compound auto fluorescence at 460 nm (blue) in HEK293 cell free culture (AID 720681)
Method in brief: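 Blue fluorescence (Ex 405/Em 460 nm, triamterene-equivalent) was read immediately after pin transfer of compound or DMSO into medium (DMEM, 10% FBS) without cells.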

[10] = qHTS assay to test for compound auto fluorescence at 535 nm (green) in HEK293 cell free culture (AID 720682)
Method in brief: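 Fluorescein serves as the green reference fluorophore; each compound's intrinsic emission at 535 nm (excitation 485 nm) is reported as an equivalent amount of that dye, measured in serum-containing DMEM without cells.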

[11] = qHTS assay to test for compound auto fluorescence at 590 nm (red) in HEK293 cell free culture (AID 720683)
Method in brief: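 Red-channel autofluorescence of compounds in culture medium (DMEM, 10% FBS), no cells, measured at 540/590 nm. Rose Bengal sodium is the reference fluorophore for equivalence.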

[12] = qHTS assay to test for compound auto fluorescence at 590 nm (red) in HepG2 cell free culture (AID 720684)
Method in brief: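 No cells present: MEM + 10% FBS only. Compound pinned in, red label read (540/590 nm). Activity = fluorescence equivalent to Rose Bengal sodium.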

[13] = qHTS assay to test for compound auto fluorescence at 460 nm (blue) in HepG2 cell free culture (AID 720685)
Method in brief: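 Cell-free plates of MEM plus 10% FBS received 23 nL compound or DMSO vehicle; blue-channel (405/460 nm) intensity scored against triamterene as reference fluorophore.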

[14] = qHTS assay to test for compound auto fluorescence at 535 nm (green) in HepG2 cell free culture (AID 720686)
[15] = qHTS assay to test for compound auto fluorescence at 460 nm (blue) in HepG2 cells (AID 720687)
Method in brief: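 Blue-channel autofluorescence (Ex/Em 405/460 nm, triamterene-equivalent) was measured after 1 hr compound exposure at 37 C, 5% CO2. Cells were HepG2, plated overnight at 37 C in MEM plus 10% FBS.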

[16] = biological target: Glucocorticoid receptor (Homo sapiens) (UniProt P04150); experiment: qHTS assay to identify small molecule agonists of the glucocorticoid receptor (GR) signaling pathway (AID 720691; active = well fitted activation curve with a large enough effect in the signal ratio in the repeat runs, not every such curve was filed as active; the % refers to the signal ratio); settings: GR-bla HeLa, beta-lactamase reporter ratio, 18 h; activation: at 62.4 µM (top of the series)
Sequence of Glucocorticoid receptor (Homo sapiens) (P04150 whole entry, looked up): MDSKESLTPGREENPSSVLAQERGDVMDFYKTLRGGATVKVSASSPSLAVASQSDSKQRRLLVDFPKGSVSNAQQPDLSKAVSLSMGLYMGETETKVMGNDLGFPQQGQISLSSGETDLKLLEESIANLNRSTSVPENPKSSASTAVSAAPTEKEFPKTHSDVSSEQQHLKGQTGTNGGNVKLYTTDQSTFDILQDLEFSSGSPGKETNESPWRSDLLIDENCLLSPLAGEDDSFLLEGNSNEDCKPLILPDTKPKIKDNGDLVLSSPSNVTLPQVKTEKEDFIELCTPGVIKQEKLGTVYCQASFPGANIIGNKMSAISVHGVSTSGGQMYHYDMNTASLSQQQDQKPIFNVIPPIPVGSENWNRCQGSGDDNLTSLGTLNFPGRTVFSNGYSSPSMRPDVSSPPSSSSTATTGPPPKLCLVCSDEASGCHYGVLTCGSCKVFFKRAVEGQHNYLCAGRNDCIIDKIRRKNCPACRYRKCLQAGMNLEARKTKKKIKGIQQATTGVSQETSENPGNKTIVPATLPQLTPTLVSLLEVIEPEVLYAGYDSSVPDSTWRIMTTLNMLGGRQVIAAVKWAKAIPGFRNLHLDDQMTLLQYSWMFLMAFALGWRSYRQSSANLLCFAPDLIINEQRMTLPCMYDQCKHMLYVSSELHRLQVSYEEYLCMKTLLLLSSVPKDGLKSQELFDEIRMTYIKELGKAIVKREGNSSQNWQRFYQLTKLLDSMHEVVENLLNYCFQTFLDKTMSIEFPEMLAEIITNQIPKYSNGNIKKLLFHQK
Method in brief: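 Agonist-mode qHTS in HeLa cells stably expressing a glucocorticoid-response-element beta-lactamase reporter. Fluorescence intensity read with FRET substrate (2 h, room temperature) after 18 h compound treatment at 37 C.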

[17] = biological target: Glucocorticoid receptor (Homo sapiens) (UniProt P04150); experiment: qHTS assay to identify small molecule antagonists of the glucocorticoid receptor (GR) signaling pathway (AID 720692; active = well fitted inhibition curve with a large enough effect in the signal ratio in the repeat runs, not every such curve was filed as active; the % refers to the signal ratio; note: potency is the fitted concentration of half-maximal effect)
Method in brief: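 Inhibition of dexamethasone-driven (5 nM final) beta-lactamase expression was measured in GRE-reporter HeLa cells over 18 h at 37C. Fluorescence was read after 2 h with the B/G FRET substrate at room temperature.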

[18] = qHTS assay for small molecule disruptors of the mitochondrial membrane potential (AID 720635); note: potency is the fitted concentration of half-maximal effect
Method in brief: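 Mitochondrial membrane potential tracked with Mito-MPS dye, red aggregates (ex 540/em 590 nm) against green monomers (ex 490/em 535 nm). Compound treatment 1 hr at 37C, dye 30 min in HepG2.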

[19] = qHTS assay for small molecule agonists of the p53 signaling pathway - cell viability (AID 651633; calls by dose curve; note: nearly all actives have a fitted effect of over 30% in size; note: potency is the fitted concentration of half-maximal effect)
Method in brief: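 Viability counter-read: CellTiter-Glo luminescence (30 min, room temperature) in the same p53RE-bla plates. These plates had been exposed to compounds for 16 h at 37 C.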

## CCCCCCC(=O)O[C@H]1CC[C@H]2[C@@H]3CCc4cc(O)ccc4[C@H]3CC[C@]12C
[1]
  Potency: inactive
[2]
  Potency: inactive
[3]
  Potency: inactive
[18]
  Potency: 11.9 µM (active)
[4]
  Potency: inactive
[5]
  Potency: inactive
[6]
  Potency: inactive
[7]
  Potency: inactive
[8]
  Potency: inactive
[9]
  Potency: inactive
[10]
  Potency: inactive
[11]
  Potency: inactive
[12]
  Potency: inactive
[13]
  outcome: inactive
[14]
  Potency: inactive
[15]
  outcome: inactive
[17]
  Potency: 7.56 µM (active)

## O=C1C(=O)c2ncccc2-c2cccnc21
[1]
  Potency: inactive
[2]
  Potency: inactive
[3]
  Potency: inactive
[18]
  Potency: 26.6 µM (active)
[4]
  Potency: inactive
[5]
  Potency: inactive
[7]
  Potency: inactive
[8]
  Potency: inactive
[10]
  Potency: inactive
[11]
  Potency: inactive
[12]
  Potency: inactive
[14]
  Potency: inactive
[16]
  Potency: inactive

## O=C(O)c1cc(N=Nc2ccc(O)c(C(=O)O)c2)ccc1O
[1]
  Potency: inactive
[2]
  Potency: inactive
[3]
  Potency: inactive
[18]
  Potency: inactive
[4]
  Potency: inactive
[5]
  Potency: inactive
[6]
  Potency: inactive
[7]
  Potency: inactive
[9]
  Potency: inactive
[10]
  Potency: inactive
[11]
  Potency: inactive
[12]
  Potency: inactive
[13]
  outcome: inactive
[14]
  Potency: inactive
[15]
  outcome: inactive
[16]
  Potency: inactive
[17]
  Potency: inactive

## COc1c(O[C@@H]2O[C@H](CO)[C@@H](O)[C@H](O)[C@H]2O)cc2c(c1OC)-c1ccc(SC)c(=O)cc1[C@@H](NC(C)=O)CC2
[1]
  Potency: inactive
[2]
  Potency: inactive
[3]
  Potency: inactive
[4]
  Potency: inactive
[5]
  Potency: inactive
[6]
  Potency: inactive
[7]
  Potency: inactive
[8]
  Potency: inactive
[9]
  Potency: inactive
[10]
  Potency: inactive
[11]
  Potency: inactive
[12]
  Potency: inactive
[13]
  outcome: inactive
[14]
  Potency: inactive
[15]
  outcome: inactive

## CCC(=O)Oc1ccc2c(c1)CC[C@@H]1[C@@H]2CC[C@]2(C)[C@@H](OC(=O)CC)CC[C@@H]12
[1]
  Potency: inactive
[2]
  Potency: inactive
[3]
  Potency: inactive
[18]
  Potency: inactive
[4]
  Potency: inactive
[5]
  Potency: inactive
[6]
  Potency: inactive
[7]
  Potency: inactive
[10]
  Potency: inactive
[11]
  Potency: inactive
[12]
  Potency: inactive
[14]
  Potency: inactive
[15]
  outcome: inactive
[16]
  Potency: inactive
[17]
  Potency: 4.25 µM (active)

## CN[C@@H]1[C@H](O[C@H]2[C@H](O[C@H]3[C@H](O)[C@@H](O)[C@H](N=C(N)N)[C@@H](O)[C@@H]3N=C(N)N)O[C@@H](C)[C@]2(O)CO)O[C@@H](CO)[C@H](O)[C@H]1O
[1]
  Potency: inactive
[2]
  Potency: inactive
[3]
  Potency: inactive
[4]
  Potency: inactive
[5]
  Potency: inactive
[6]
  Potency: inactive
[7]
  Potency: inactive
[8]
  Potency: inactive
[9]
  Potency: inactive
[10]
  Potency: inactive
[11]
  Potency: inactive
[12]
  Potency: inactive
[13]
  outcome: inactive
[14]
  Potency: inactive
[15]
  outcome: inactive
[16]
  Potency: inactive
[17]
  Potency: inactive

## Cc1cc(O)c2c(c1)O[C@@]1(C)CC[C@H]3C(C)(C)CCCC34CO[C@@H]2[C@H]41 (stereo not given in full)
[1]
  Potency: inactive
[19]
  Potency: 26.6 µM (active)
[4]
  Potency: inactive
[5]
  Potency: inactive
[6]
  Potency: inactive
[7]
  Potency: inactive
[8]
  Potency: inactive
[9]
  Potency: inactive
[10]
  Potency: inactive
[11]
  Potency: inactive
[12]
  Potency: inactive
[13]
  outcome: inactive
[14]
  Potency: inactive
[15]
  outcome: inactive

## CS(=O)(=O)OCC(O)C(O)COS(C)(=O)=O (stereo not given)
[1]
  Potency: inactive
[2]
  Potency: inactive
[3]
  Potency: inactive
[18]
  Potency: inactive
[4]
  Potency: inactive
[5]
  Potency: inactive
[6]
  Potency: inactive
[7]
  Potency: inactive
[8]
  Potency: inactive
[9]
  Potency: inactive
[10]
  Potency: inactive
[11]
  Potency: inactive
[12]
  Potency: inactive
[13]
  outcome: inactive
[14]
  Potency: inactive
[15]
  outcome: inactive
[16]
  Potency: inactive
[17]
  Potency: inactive

## COc1ccc(C2NC(=S)N3C(c4ccc(OC)c(OC)c4)NC(=S)N23)cc1OC (stereo not given)
[1]
  Potency: inactive
[2]
  Potency: inactive
[3]
  Potency: inactive
[18]
  Potency: inactive
[4]
  Potency: inactive
[5]
  Potency: inactive
[6]
  Potency: inactive
[7]
  Potency: inactive
[8]
  Potency: inactive
[9]
  Potency: inactive
[10]
  Potency: inactive
[12]
  Potency: inactive
[14]
  Potency: inactive
[15]
  outcome: inactive

## CCC[C@@H]1C[C@@H](C(=O)N[C@@H]([C@H]2O[C@H](SC)[C@H](O)[C@@H](O)[C@H]2O)[C@H](C)Cl)N(C)C1
[1]
  Potency: inactive
[2]
  Potency: inactive
[3]
  Potency: inactive
[18]
  Potency: inactive
[4]
  Potency: inactive
[5]
  Potency: inactive
[6]
  Potency: inactive
[7]
  Potency: inactive
[9]
  Potency: inactive
[10]
  Potency: inactive
[11]
  Potency: inactive
[12]
  Potency: inactive
[13]
  outcome: inactive
[14]
  Potency: inactive
[15]
  outcome: inactive

## CC(CN1c2ccccc2Sc2ccc(S(=O)(=O)N(C)C)cc21)N(C)C (stereo not given)
[1]
  Potency: inactive
[2]
  Potency: inactive
[3]
  Potency: inactive
[4]
  Potency: inactive
[5]
  Potency: inactive
[6]
  Potency: inactive
[7]
  Potency: inactive
[8]
  Potency: inactive
[9]
  Potency: inactive
[10]
  Potency: inactive
[11]
  Potency: inactive
[12]
  Potency: inactive
[13]
  outcome: inactive
[14]
  Potency: inactive
[15]
  outcome: inactive
[17]
  Potency: inactive

## C[N@+]12CCCC[C@@H]1CCC(=C(c1cccs1)c1cccs1)C2
[19]
  Potency: inactive
[2]
  Potency: inactive
[3]
  Potency: inactive
[18]
  Potency: inactive
[4]
  Potency: inactive
[5]
  Potency: inactive
[6]
  Potency: inactive
[7]
  Potency: inactive
[8]
  Potency: inactive
[9]
  Potency: inactive
[10]
  Potency: inactive
[11]
  Potency: inactive
[13]
  outcome: inactive
[14]
  Potency: inactive
[15]
  outcome: inactive
[16]
  Potency: inactive

## CCCCCCCCCCCCCCCCCC[N+](C)(C)CCC[Si](OC)(OC)OC
[1]
  Potency: inactive
[2]
  Potency: inactive
[3]
  Potency: inactive
[4]
  Potency: inactive
[5]
  Potency: inactive
[6]
  Potency: inactive
[7]
  Potency: inactive
[8]
  Potency: inactive
[9]
  Potency: inactive
[10]
  Potency: inactive
[11]
  Potency: inactive
[12]
  Potency: inactive
[13]
  outcome: inactive
[14]
  Potency: inactive
[15]
  outcome: inactive
[17]
  Potency: inactive

From PubChem BioAssay (Tox21)
